# A number with no mark means an inactive call.
# Test system: Caenorhabditis elegans dauer (daf-2(e1370))
# Assay: proportion of mobile C. elegans dauer larvae relative to DMSO control (fraction of DMSO control); higher = more viable, less nematicidal, active = 0.63 or less; extreme values may be limits of the assay
# Details: 60 µM; 5 days; temperature: 20 °C
# Experimental: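 DODA library (846 commercial 1,3,4- and 1,2,4-oxadiazole compounds plus commercial nematicide controls) screened at a single dose of 60 µM (0.6% DMSO) in 96-well plates, two biological replicates. Read-outs: C. elegans N2 L1 survival/reproduction score at day 6, 20 °C (0: 0-10 worms, 1: 11-20, 2: 21-50, 3: >50, 4: overgrown/starved). C. elegans daf-2 dauer, D. dipsaci and M. hapla J2 mobility at day 5, 20 °C, and P. penetrans mobility at day 5, 20 °C, each relative to DMSO controls. M. hapla egg hatching at day 12, 25 °C, relative to the mean of 8 DMSO wells on the same plate.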
row,SMILES,proportion of mobile C. elegans dauer larvae
1,CCCc1ccc(-c2nc(-c3cccnc3)no2)cc1,0.926
2,COc1ccccc1NC(=O)c1ccccc1-c1nc(-c2ccccc2F)no1,1
3,Cc1cccc(-c2nnc(SCC(=O)NC(C)c3ccccc3)o2)c1 (stereo not given),1
4,CC(C)(C)c1ccc(OCc2nc(-c3ccccc3)no2)cc1,1
5,c1ccc(-c2noc(-c3cccs3)n2)cc1 [tioxazafen],0 (active)
6,COc1ccc(-c2noc(-c3ccc(Cl)cc3)n2)cc1,0.778
7,Fc1cccc(Cl)c1CSc1nnc(-c2ccccc2)o1,0.977
8,Cc1ccc(-c2nnc(SCC(=O)Nc3ccc(Br)c(C)c3C)o2)cc1,1
9,COc1ccc(Cl)cc1-c1noc(COc2ccc(Cl)cc2)n1,1
10,CCc1nnc(NC(=O)CSc2nnc(-c3cccc(C)c3)o2)s1,1
11,CCCC(=O)Nc1ccccc1-c1nc(-c2ccncc2)no1,1
12,Clc1ccc(CSc2nnc(-c3ccccc3)o2)c(Cl)c1,1
13,Brc1ccc(-c2nnc(SCc3ccccc3)o2)cc1,1
14,O=C(CSc1nnc(-c2ccccc2)o1)Nc1ccccc1C(F)(F)F,1
15,CCOc1cc(-c2nc(-c3ccccc3OC)no2)cc(OCC)c1OCC,1
16,COc1ccc(-c2nnc(SCC(=O)Nc3c(F)cc(F)cc3Br)o2)cc1,1
17,Cc1cc(C)cc(OCc2nc(-c3ccccc3Cl)no2)c1,1
18,Clc1ccc(CSc2nnc(-c3ccccc3Cl)o2)cc1,1
19,O=C(CSc1nnc(-c2ccco2)o1)Nc1ccc(Br)cc1,1
20,COc1cccc(-c2noc(-c3cccc(F)c3)n2)c1,1

row,SMILES,proportion of mobile C. elegans dauer larvae
1,CCOc1ccccc1-c1nnc(SCC(=O)Nc2nc(C)cs2)o1,1
2,O=C(CSc1nnc(-c2ccco2)o1)Nc1cccc2ccccc12,1
3,COc1ccc(-c2noc(COc3ccc(Br)c(C)c3)n2)cc1,1
4,Clc1ccc(-c2noc(-c3cccnc3)n2)cc1,0.452 (active)
5,Cc1cc(Cl)ccc1NC(=O)CSc1nnc(-c2ccncc2)o1,1
6,CCOc1ccccc1NC(=O)CSc1nnc(-c2ccccc2)o1,1
7,CN(C)C(=O)c1ccccc1-c1nc(-c2ccc(Cl)cc2)no1,1
8,Cc1cccc(-c2noc(-c3ccc(Br)cc3)n2)c1,1
9,COc1nc(C)ccc1-c1noc(-c2ccc(C(C)(C)C)cc2)n1,1
10,CC(C)Oc1ccc(-c2nc(-c3ccccc3)no2)cc1,1
11,COc1ccc(-c2noc(C34CC5CC(CC(C5)C3)C4)n2)cc1,1
12,COc1cccc(-c2noc(-c3ccccc3C)n2)c1,1
13,COc1ccc(-c2noc(COc3ccc(Cl)c(C)c3)n2)cc1,1
14,CCOc1ccc(NC(=O)CSc2nnc(-c3ccncc3)o2)cc1,1
15,O=C(CSc1nnc(-c2ccc(Cl)cc2)o1)NC1CC2CCC1C2 (stereo not given),1
16,CCOc1cc(-c2nc(-c3ccccc3C)no2)cc(OCC)c1OCC,1
17,Clc1ccc(OCc2nc(-c3ccccc3)no2)c(Br)c1,1
18,Cc1cccc(-c2nnc(SCC(=O)Nc3ccccc3F)o2)c1,1
19,COc1ccc(Cl)cc1NC(=O)CSc1nnc(-c2ccc(C)cc2)o1,1
20,Fc1ccc(-c2nc(-c3cccc(C(F)(F)F)c3)no2)cc1,1

# Reference: the supplement of paper PMC11219838
